# Legend:
# Test in all cases: DAPPL (digital affinity profiling via proximity ligation, sequencing); 10 mM Tris-HCl pH 7.5, 50 mM NaCl, 1 mM DTT, 4% glycerol, room temperature, 30 min; GST-TFs on glutathione beads, 16-mer random dsDNA library, 0.1% formaldehyde crosslink after washing; high values mean tight binding
# FLI1 = molecular target: T1, FLI1 (Homo sapiens, UniProt Q01543 1-452); settings: protein: recombinant; tags: N-terminal GST; dsDNA, one strand shown
# T1 sequence: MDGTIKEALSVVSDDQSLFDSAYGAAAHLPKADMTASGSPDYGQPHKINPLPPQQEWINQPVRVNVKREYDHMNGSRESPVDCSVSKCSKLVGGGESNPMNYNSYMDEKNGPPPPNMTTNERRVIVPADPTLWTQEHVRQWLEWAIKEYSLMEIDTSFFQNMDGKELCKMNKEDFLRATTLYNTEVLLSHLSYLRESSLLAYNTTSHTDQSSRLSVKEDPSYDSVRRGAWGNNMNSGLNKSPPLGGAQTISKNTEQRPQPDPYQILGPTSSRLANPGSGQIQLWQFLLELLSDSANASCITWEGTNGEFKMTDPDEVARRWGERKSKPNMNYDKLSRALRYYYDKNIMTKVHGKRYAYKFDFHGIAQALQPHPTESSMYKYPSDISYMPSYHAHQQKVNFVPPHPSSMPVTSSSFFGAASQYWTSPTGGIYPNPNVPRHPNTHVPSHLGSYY
# In short: (§1)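 Each value of binding signal is a hexamer's read frequency for a factor divided by the same hexamer's frequency in the tag-only sample. Barcoded, bead-captured GST fusions of human transcription factors made in yeast were pooled with that sample and incubated with 200 nmole of a random double-stranded 16-mer DNA library in Tris/NaCl/DTT/glycerol buffer at room temperature for 30 min. Washing, 0.1% formaldehyde crosslinking, proximity ligation, PCR and Illumina NextSeq500 sequencing followed.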
# ELK1 = molecular target: T2, ELK1 (Homo sapiens, UniProt P19419 1-428); settings: protein: recombinant; tags: N-terminal GST; dsDNA, one strand shown
# T2 sequence: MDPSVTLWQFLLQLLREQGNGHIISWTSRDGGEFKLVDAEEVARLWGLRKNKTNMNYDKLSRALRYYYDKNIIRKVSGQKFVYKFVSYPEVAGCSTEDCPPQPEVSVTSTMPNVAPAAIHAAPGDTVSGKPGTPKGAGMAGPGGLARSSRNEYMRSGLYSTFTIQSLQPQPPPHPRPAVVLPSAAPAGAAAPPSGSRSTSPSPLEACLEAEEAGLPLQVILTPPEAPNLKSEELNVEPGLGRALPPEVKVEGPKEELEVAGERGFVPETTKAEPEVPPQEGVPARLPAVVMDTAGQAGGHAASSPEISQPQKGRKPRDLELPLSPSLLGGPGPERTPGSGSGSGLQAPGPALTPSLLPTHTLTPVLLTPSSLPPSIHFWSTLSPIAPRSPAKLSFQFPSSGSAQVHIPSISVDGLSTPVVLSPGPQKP
# In short: as §1
# GABPA = molecular target: T3, GABPA (Homo sapiens, UniProt Q06546 1-454); settings: protein: recombinant; tags: N-terminal GST; dsDNA, one strand shown
# T3 sequence: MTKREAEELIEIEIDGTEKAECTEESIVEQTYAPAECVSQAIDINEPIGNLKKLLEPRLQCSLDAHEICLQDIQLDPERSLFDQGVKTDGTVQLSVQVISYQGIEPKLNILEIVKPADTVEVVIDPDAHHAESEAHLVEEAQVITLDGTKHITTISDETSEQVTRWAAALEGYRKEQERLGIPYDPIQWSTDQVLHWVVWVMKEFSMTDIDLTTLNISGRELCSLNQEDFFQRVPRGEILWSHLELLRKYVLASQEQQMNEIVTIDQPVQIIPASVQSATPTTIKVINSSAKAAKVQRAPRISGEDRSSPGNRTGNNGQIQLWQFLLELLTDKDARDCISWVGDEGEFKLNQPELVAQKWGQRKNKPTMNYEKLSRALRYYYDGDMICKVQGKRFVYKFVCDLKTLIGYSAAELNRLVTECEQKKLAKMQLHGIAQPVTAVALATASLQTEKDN
# In short: as §1
# ERG = molecular target: T4, ERG (Homo sapiens, UniProt P11308 1-479); settings: protein: recombinant; tags: N-terminal GST; dsDNA, one strand shown
# T4 sequence: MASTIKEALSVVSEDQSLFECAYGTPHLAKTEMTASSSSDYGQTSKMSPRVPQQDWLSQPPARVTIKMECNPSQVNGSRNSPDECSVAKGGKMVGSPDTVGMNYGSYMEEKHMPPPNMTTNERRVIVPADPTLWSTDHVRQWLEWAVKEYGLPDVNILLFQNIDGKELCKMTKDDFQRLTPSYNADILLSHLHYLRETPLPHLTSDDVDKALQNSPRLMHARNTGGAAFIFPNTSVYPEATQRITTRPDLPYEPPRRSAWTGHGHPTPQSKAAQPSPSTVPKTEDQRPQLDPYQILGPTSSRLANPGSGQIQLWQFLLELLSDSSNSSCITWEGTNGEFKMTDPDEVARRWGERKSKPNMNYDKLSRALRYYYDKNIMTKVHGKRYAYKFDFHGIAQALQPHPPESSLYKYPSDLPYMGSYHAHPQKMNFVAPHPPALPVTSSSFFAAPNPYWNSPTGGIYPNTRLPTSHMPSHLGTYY
# In short: as §1
# ELF1 = ELF1 (Homo sapiens, UniProt P32519 1-619); settings: protein: recombinant; tags: N-terminal GST; dsDNA, one strand shown
# In short: as §1
# EHF = molecular target: T5, EHF (Homo sapiens, UniProt Q9NZC4 1-300); settings: protein: recombinant; tags: N-terminal GST; dsDNA, one strand shown
# T5 sequence: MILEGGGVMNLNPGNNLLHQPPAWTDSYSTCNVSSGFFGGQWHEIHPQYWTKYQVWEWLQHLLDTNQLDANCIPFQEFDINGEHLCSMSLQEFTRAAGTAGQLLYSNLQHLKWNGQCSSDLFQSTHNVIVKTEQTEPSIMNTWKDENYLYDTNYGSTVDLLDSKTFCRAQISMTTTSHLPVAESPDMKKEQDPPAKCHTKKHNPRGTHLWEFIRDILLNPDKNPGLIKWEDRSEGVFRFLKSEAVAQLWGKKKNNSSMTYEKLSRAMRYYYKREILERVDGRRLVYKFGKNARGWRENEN
# In short: as §1
# SPI1 = SPI1 (Homo sapiens, UniProt P17947 1-270); settings: protein: recombinant; tags: N-terminal GST; dsDNA, one strand shown
# In short: as §1
# SPIB = SPIB (Homo sapiens, UniProt Q01892 1-262); settings: protein: recombinant; tags: N-terminal GST; dsDNA, one strand shown
# In short: as §1
# ELK3 = molecular target: T6, ELK3 (Homo sapiens, UniProt P41970 1-407); settings: protein: recombinant; tags: N-terminal GST; dsDNA, one strand shown
# T6 sequence: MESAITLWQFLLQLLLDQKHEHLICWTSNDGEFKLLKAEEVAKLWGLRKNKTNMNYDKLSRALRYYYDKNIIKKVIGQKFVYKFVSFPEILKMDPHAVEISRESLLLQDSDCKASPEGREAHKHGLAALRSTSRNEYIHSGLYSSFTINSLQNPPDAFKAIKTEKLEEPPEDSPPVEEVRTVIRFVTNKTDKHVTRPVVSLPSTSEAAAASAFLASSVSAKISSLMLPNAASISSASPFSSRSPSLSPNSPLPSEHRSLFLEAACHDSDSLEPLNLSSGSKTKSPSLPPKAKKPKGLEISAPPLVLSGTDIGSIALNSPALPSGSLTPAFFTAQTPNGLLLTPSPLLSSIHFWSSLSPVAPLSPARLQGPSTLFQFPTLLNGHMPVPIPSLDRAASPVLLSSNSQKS
# In short: as §1
# FEV = molecular target: T7, FEV (Homo sapiens, UniProt Q99581 1-238); settings: protein: recombinant; tags: N-terminal GST; dsDNA, one strand shown
# T7 sequence: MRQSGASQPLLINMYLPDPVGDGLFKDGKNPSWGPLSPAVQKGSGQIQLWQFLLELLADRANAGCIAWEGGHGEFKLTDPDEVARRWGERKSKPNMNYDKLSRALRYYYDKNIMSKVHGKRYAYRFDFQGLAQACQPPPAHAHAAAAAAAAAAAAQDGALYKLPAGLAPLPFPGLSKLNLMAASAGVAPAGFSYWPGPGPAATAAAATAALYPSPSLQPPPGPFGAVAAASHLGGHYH
# In short: as §1
# ETV5 = ETV5 (Homo sapiens, UniProt P41161 1-510); settings: protein: recombinant; tags: N-terminal GST; dsDNA, one strand shown
# In short: as §1
# HSF1 = HSF1 (Homo sapiens, UniProt Q00613 1-529); settings: protein: recombinant; tags: N-terminal GST; chain copies: 3; dsDNA, one strand shown
# In short: as §1
# SPIC = molecular target: T8, SPIC (Homo sapiens, UniProt Q8N5J4 1-248); settings: protein: recombinant; tags: N-terminal GST; dsDNA, one strand shown
# T8 sequence: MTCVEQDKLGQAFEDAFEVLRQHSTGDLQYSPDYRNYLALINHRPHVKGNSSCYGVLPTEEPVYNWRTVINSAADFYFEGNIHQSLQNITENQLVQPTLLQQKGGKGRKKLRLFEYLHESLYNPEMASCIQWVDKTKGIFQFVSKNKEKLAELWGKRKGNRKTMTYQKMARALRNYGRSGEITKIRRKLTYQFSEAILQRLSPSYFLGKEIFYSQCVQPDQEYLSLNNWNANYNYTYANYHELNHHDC
# In short: as §1
# ELF4 = ELF4 (Homo sapiens, UniProt Q99607 1-663); settings: protein: recombinant; tags: N-terminal GST; dsDNA, one strand shown
# In short: as §1
# ELK4 = molecular target: T9, ELK4 (Homo sapiens, UniProt P28324-2 1-405); settings: protein: recombinant; tags: N-terminal GST; dsDNA, one strand shown
# T9 sequence: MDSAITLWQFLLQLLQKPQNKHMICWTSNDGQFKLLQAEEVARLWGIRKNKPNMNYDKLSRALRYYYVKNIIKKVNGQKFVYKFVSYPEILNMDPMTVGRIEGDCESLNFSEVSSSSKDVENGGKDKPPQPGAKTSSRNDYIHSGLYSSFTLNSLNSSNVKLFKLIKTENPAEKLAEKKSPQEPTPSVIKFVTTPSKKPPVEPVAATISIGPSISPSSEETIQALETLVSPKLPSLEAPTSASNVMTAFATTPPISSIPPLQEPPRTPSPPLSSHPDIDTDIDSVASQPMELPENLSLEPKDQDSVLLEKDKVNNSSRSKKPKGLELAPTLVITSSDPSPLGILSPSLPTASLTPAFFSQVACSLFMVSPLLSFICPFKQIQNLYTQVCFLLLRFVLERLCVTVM
# In short: as §1
# ETV2 = molecular target: T10, ETV2 (Homo sapiens, UniProt O00321 1-342); settings: protein: recombinant; tags: N-terminal GST; dsDNA, one strand shown
# T10 sequence: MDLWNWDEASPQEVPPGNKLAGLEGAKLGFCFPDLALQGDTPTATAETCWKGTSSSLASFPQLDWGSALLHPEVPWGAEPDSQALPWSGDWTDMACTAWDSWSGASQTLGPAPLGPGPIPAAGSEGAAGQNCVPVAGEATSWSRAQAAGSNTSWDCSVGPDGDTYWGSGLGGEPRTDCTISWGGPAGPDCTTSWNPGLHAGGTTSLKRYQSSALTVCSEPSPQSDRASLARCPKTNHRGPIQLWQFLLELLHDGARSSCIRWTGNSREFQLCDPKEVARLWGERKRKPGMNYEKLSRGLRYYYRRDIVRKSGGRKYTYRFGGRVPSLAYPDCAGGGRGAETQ
# In short: as §1
# ELF3 = molecular target: T11, ELF3 (Homo sapiens, UniProt P78545 1-371); settings: protein: recombinant; tags: N-terminal GST; dsDNA, one strand shown
# T11 sequence: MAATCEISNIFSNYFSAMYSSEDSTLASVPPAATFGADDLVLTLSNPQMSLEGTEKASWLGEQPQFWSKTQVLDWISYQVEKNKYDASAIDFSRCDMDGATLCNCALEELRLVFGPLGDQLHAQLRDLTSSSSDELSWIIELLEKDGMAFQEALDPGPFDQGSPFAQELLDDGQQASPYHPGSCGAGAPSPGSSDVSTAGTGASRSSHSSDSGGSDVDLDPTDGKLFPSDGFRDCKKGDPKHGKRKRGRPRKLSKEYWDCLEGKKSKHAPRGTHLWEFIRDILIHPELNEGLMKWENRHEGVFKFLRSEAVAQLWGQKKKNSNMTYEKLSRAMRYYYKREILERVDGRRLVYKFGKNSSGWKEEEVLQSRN
# In short: as §1
# CRX = CRX (Homo sapiens, UniProt O43186 1-299); settings: protein: recombinant; tags: N-terminal GST; dsDNA, one strand shown
# In short: as §1
# ETV1 = ETV1 (Homo sapiens, UniProt P50549 1-477); settings: protein: recombinant; tags: N-terminal GST; dsDNA, one strand shown
# In short: as §1
# ELF1, sequence (P32519 whole entry): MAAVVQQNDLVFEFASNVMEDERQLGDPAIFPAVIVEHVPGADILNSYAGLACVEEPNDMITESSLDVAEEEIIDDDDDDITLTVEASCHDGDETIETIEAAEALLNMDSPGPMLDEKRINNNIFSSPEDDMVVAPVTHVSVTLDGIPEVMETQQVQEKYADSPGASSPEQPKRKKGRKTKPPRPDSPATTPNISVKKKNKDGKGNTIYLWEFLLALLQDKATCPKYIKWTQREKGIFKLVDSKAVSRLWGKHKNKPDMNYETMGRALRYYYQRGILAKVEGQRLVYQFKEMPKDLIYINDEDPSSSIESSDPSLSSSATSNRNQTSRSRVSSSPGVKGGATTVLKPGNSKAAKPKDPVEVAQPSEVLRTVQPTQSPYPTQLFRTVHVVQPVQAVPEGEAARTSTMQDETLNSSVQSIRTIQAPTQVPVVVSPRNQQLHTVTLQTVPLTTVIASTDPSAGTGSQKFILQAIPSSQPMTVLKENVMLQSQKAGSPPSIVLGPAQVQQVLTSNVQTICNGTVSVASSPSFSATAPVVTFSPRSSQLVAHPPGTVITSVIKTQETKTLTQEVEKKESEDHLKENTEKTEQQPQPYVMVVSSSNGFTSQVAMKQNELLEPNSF
# SPIB, sequence (Q01892 whole entry): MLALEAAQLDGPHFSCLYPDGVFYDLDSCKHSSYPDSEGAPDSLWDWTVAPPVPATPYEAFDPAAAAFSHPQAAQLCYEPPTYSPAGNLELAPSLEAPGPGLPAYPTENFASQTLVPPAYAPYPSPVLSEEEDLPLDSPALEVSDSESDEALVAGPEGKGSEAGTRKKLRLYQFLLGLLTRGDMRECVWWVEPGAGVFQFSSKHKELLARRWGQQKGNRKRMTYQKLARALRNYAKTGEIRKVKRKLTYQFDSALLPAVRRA
# ETV1, sequence (P50549 whole entry): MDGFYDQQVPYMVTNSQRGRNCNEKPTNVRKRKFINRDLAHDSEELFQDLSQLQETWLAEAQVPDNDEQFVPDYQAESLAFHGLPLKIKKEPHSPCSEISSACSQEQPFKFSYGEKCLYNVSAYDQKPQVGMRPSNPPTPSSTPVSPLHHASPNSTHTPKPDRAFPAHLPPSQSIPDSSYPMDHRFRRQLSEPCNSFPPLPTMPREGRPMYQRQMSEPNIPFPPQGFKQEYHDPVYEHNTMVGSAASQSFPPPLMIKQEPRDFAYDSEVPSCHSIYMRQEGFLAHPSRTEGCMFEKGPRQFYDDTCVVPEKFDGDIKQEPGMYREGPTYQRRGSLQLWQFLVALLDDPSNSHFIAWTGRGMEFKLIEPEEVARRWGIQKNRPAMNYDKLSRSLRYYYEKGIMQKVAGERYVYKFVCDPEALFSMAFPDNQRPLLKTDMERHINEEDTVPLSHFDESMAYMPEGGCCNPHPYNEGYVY
# ETV5, sequence (P41161 whole entry): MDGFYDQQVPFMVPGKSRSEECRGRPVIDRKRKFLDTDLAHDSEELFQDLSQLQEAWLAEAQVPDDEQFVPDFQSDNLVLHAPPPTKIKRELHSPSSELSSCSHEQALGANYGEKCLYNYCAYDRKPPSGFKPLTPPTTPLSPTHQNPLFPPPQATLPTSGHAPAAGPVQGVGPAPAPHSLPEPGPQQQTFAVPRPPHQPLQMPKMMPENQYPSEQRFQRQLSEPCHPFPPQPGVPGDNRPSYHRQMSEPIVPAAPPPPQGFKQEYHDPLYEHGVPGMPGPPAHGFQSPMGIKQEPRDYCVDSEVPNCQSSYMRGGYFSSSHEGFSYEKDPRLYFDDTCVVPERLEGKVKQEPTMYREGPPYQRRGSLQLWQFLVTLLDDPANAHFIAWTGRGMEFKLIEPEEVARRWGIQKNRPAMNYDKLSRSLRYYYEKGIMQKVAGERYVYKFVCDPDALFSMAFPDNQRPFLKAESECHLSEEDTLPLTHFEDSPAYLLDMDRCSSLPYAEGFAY
# CRX, sequence (O43186 whole entry): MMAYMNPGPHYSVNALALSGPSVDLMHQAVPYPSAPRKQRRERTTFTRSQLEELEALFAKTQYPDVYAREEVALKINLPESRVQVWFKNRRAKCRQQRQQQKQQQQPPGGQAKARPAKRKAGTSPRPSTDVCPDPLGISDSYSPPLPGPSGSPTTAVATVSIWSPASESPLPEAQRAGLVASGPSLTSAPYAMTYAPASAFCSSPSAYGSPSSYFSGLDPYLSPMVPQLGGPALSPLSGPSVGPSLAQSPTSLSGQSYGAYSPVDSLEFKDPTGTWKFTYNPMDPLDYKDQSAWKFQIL
# HSF1, sequence (Q00613 whole entry): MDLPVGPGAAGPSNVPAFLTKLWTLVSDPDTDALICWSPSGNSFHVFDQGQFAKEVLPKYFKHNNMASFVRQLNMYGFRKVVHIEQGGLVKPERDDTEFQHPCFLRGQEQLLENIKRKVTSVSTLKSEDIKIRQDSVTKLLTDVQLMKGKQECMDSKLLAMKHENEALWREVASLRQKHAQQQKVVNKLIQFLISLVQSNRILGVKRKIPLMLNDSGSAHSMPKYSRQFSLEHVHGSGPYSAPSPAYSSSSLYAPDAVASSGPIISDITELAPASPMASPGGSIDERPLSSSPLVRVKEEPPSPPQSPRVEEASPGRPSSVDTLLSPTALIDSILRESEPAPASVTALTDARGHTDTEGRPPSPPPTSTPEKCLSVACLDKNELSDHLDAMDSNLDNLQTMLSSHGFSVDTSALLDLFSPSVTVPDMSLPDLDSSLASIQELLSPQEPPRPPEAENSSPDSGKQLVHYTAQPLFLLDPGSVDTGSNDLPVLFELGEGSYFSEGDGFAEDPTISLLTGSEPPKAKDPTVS
# ELF4, sequence (Q99607 whole entry): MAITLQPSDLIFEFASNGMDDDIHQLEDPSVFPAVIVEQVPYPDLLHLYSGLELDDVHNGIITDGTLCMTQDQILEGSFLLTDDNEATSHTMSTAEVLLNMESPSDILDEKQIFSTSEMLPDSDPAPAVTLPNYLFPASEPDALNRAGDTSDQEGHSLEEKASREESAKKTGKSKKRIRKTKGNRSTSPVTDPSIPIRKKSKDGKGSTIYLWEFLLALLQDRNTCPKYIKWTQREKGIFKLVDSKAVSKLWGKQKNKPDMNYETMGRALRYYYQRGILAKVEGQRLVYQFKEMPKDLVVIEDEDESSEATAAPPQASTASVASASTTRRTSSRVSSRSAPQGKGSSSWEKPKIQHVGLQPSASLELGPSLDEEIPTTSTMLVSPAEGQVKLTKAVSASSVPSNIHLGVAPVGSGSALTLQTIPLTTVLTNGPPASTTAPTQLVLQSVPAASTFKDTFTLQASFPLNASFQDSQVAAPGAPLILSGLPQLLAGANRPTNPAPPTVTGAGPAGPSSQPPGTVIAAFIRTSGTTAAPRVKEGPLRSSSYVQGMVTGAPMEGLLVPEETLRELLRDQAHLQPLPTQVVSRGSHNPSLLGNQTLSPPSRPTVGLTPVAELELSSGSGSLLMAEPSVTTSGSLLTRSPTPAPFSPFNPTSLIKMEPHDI
sequence,measurement,setting,value
TACGTA,binding signal,FLI1,"1.41 fold enrichment (6-mer frequency, TF over GST control)"
same,binding signal,ELK1,"1.36 fold enrichment (6-mer frequency, TF over GST control)"
same,binding signal,GABPA,"1.31 fold enrichment (6-mer frequency, TF over GST control)"
same,binding signal,ERG,"1.2 fold enrichment (6-mer frequency, TF over GST control)"
same,binding signal,ELF1,"1.32 fold enrichment (6-mer frequency, TF over GST control)"
same,binding signal,EHF,"1.41 fold enrichment (6-mer frequency, TF over GST control)"
same,binding signal,SPI1,"1.35 fold enrichment (6-mer frequency, TF over GST control)"
same,binding signal,SPIB,"1.15 fold enrichment (6-mer frequency, TF over GST control)"
same,binding signal,ELK3,"1.37 fold enrichment (6-mer frequency, TF over GST control)"
same,binding signal,FEV,"1.27 fold enrichment (6-mer frequency, TF over GST control)"
same,binding signal,ETV5,"1.37 fold enrichment (6-mer frequency, TF over GST control)"
same,binding signal,HSF1,"1.23 fold enrichment (6-mer frequency, TF over GST control)"
same,binding signal,SPIC,"1.27 fold enrichment (6-mer frequency, TF over GST control)"
same,binding signal,ELF4,"1.33 fold enrichment (6-mer frequency, TF over GST control)"
same,binding signal,ELK4,"1.3 fold enrichment (6-mer frequency, TF over GST control)"
same,binding signal,ETV2,"1.33 fold enrichment (6-mer frequency, TF over GST control)"
same,binding signal,ELF3,"1.4 fold enrichment (6-mer frequency, TF over GST control)"
same,binding signal,CRX,"1.49 fold enrichment (6-mer frequency, TF over GST control)"
same,binding signal,ETV1,"1.4 fold enrichment (6-mer frequency, TF over GST control)"

# Reference: article PMC7862700, “An all-to-all approach to the identification of sequence-specific readers for epigenetic DNA modifications on cytosine”
